IP6K1 inh – IP6K1 kinase inhibition | Q92551 | IP6K1 kinase, ADP-Glo luminescence, 2 h; stronger effect = lower value | activity change, % (series mostly up to about 58 µM) | 140,000 tested, 0.81% active | AID 1645851; in the data active means activity change below about -25%; further: on the % scale 0 is the no-effect control and ±100 the full control effect
Target sequence (Q92551 whole entry, looked up): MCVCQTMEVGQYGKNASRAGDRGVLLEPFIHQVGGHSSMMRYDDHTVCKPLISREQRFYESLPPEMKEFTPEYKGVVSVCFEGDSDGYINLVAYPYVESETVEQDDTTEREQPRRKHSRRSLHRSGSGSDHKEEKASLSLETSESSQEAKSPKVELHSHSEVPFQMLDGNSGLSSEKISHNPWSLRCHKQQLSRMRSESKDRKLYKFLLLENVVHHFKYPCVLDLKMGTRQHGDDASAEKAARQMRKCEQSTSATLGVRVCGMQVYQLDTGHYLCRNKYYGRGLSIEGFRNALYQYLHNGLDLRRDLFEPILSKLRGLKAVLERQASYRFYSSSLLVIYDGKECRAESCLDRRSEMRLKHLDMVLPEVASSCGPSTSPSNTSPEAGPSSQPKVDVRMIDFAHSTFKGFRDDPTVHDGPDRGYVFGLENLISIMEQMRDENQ
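ADP-Glo luminescence measures ADP made by human IP6K1 during a 2 h RT reaction with ATP/IP6 (mix at 1.3 mM/130 uM); top library doses 57.5 and 19.1 uM final.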
KDM5B inh – blocks human KDM5B histone demethylase activity | 220,000 tested, 2.6% active | Potency, µM (highest dose often 57.7 µM), usual class: inhibitors | KDM5B demethylase, FDH-coupled NADH fluorescence (FDH is formaldehyde dehydrogenase); further: potency means the concentration at half of the fitted maximal effect; 0% is about no effect; nearly all actives have a fitted effect of over 70% in size
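Coupled FDH/NAD⁺ fluorescence readout. KDM5BΔAP 200 nM final; compound titration, 10 min RT preincubation; substrate mix 12.5 µM H3K4me3, 25 µM 2-OG, 50 µM Fe(II), 100 µM ascorbate, 0.25 mM NAD⁺, 0.25 U/mL FDH; ΔRFU over 30 min.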
HEK293 viab – reduces viability of HEK-293 SNCA reporter cells. HEK-293-SNCA-luc viability, GF-AFC fluorescence, 24 h. Potency, µM (doses to about 57.1 µM), for the others: at the highest dose activity change, negative = cytotoxicity, most hits filed as cytotoxic. 150,000 tested, 0.12% active. AID 1671193;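 further: potency means the concentration at half of the fitted maximal effect; 0% = DMSO-treated cells and -100% = medium-only wells without cells; nearly all actives have a fitted effect of over 30% in size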
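HEK-293-SNCA-luc cells (1500/well) plated 24 h, then exposed 24 h to a dilution series; GF-AFC added 30 min at 37C, fluorescence 405/540 nm; normalised to medium-only and DMSO wells, Hill fit.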
SNCA expr inh – reduces expression of the alpha-synuclein gene; HEK-293 SNCA-luciferase knock-in, luminescence, 24 h; Potency, µM (series often up to 57.2 µM), for the others: top-dose activity change, negative = inhibition, usual class: inhibitors; 140,000 tested, 0.17% active; AID 1671194;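 further: potency means the concentration at half of the fitted maximal effect; plate controls were DMSO cells for no effect and cell-free wells for full effect; nearly all actives have a fitted effect of over 45% in size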
IP6K1 inh cnf – confirmation of human IP6K1 inhibitors; shares compounds with IP6K1 inh; recombinant IP6K1 kinase, ADP-Glo luminescence, 2 h; Potency, µM (top dose mostly 49 µM), for the others: top-dose activity change, negative = inhibition, hits mostly inhibitors; 1,200 tested, 13% active; AID 1645852; further: potency means the concentration at half of the fitted maximal effect; on the % scale 0 is the no-effect control and ±100 the full control effect; nearly all actives have a fitted effect of over 65% in size
* = called active by the depositor; [ ] = another dose, or the depositor's remark. Only some compounds are listed: those with a hit (about 2.8% of all), similar ones and a draw of the others. Unless noted, the call rests on the fitted dose curve; in most records, active means well fitted curve in the direction sought with a large enough effect; inconclusive means small, poorly fitted or top-dose-only effect, or another doubt; inactive means no such curve, though single readings can be large; an effect the other way counts as inactive or inconclusive.

`COc1ccc(S(=O)(=O)NC2CCc3n[nH]c(=O)n3CC2)cc1Cl` (configuration not stated) gave IP6K1 inh 2, KDM5B inh inactive, HEK293 viab -5% and SNCA expr inh 0%.
Screening Nc1nc(N)c(S(=O)(=O)c2ccccc2)c(Nc2ccc(Br)cc2)n1 returned IP6K1 inh -36*, KDM5B inh inactive, HEK293 viab 1%, SNCA expr inh -2% and IP6K1 inh cnf inconclusive.
`OC[C@H]1C[C@@H](NCc2cccc3c2OCO3)[C@H](O)[C@@H]1O` gave IP6K1 inh -26*, KDM5B inh inactive, HEK293 viab 1%[87.6 µM], SNCA expr inh 2%[87.6 µM] and IP6K1 inh cnf inconclusive.
Cc1ccc(-c2n[nH]c3c2C(c2ccccc2Cl)N(c2ccc(C(=O)O)cc2)C3=O)cc1 (configuration not stated) was read as IP6K1 inh -29*, KDM5B inh inactive, HEK293 viab -6%, SNCA expr inh inconclusive and IP6K1 inh cnf -18%.
`CC(C)NC(=O)C[C@@H]1C[C@H]2O[C@H](CNC3CCCCC3)[C@@H](O)[C@H]2O1` gave IP6K1 inh 1, KDM5B inh inactive, HEK293 viab 3%[87.6 µM] and SNCA expr inh 20%[87.6 µM].
`O=C(O)c1ccc(-c2ncc3cnc(-c4cccc(F)c4)cn23)cc1` gave IP6K1 inh -30*, KDM5B inh 35µM*, HEK293 viab 4%[87.6 µM], SNCA expr inh -10%[87.6 µM] and IP6K1 inh cnf inconclusive.
For CN1CCN(c2cc(=O)c3ccnc(Nc4ccccn4)c3o2)CC1 the results were IP6K1 inh -14, KDM5B inh inconclusive, HEK293 viab 3%[87.6 µM] and SNCA expr inh 21%[87.6 µM].
CNC(=O)c1ccccc1Nc1cc(Nc2ccc(N3CCOCC3)cc2OC)ncc1C(F)(F)F was read as IP6K1 inh -53*, HEK293 viab -26% and IP6K1 inh cnf inconclusive.
CCCCN(CC)C(=O)C1CCC(CNS(=O)(=O)c2cccc3nsnc23)CC1 (configuration not stated) was read as IP6K1 inh -30*, KDM5B inh inactive, HEK293 viab -8%, SNCA expr inh -25% and IP6K1 inh cnf -4%.
Screening CCO[C@H]1CN(C(=O)COc2ccc(-n3cnnn3)cc2)C[C@@H]1O returned IP6K1 inh -14, KDM5B inh inactive, HEK293 viab 4% and SNCA expr inh -8%.
CC(C)(C)CC(=O)N1CC[C@H]2CC(=O)N(c3ccccc3)CC[C@H]2C1 was read as IP6K1 inh -1, KDM5B inh inactive, HEK293 viab 5%[87.6 µM] and SNCA expr inh -16%[87.6 µM].
Screening CCC(=O)N1CCc2cc(Br)cc(S(=O)(=O)CCC(=O)N3CCN(c4ccccc4OC)CC3)c21 returned IP6K1 inh -27*, KDM5B inh inactive, HEK293 viab 1%, SNCA expr inh 3% and IP6K1 inh cnf -6%.
For CCc1noc(Cc2c(C)nn(-c3ccccc3)c2C)n1 the results were IP6K1 inh -28*, KDM5B inh inactive, HEK293 viab 0%, SNCA expr inh 29% and IP6K1 inh cnf -15%.
`Cc1ccccc1Nc1nc(N)c(C(=O)c2ccccc2Cl)s1` gave IP6K1 inh -52*, KDM5B inh inactive, HEK293 viab inconclusive, SNCA expr inh -23% and IP6K1 inh cnf 3.3µM*.
Screening COc1cccc(-c2ncc3c(n2)OCCN(Cc2ccc(F)cc2F)C3=O)c1F returned IP6K1 inh 11, KDM5B inh inconclusive, HEK293 viab -6%[87.6 µM] and SNCA expr inh 87%[87.6 µM].
For CN(C)c1cccc(-c2cnc(Nc3cncnc3)c3c2CCO3)c1 the results were IP6K1 inh -18, KDM5B inh inactive, HEK293 viab -9%[87.6 µM] and SNCA expr inh 43%[87.6 µM].
Cc1cn2nc(C(=O)N3CCCC3)cc2c(N(C)Cc2ccccc2)n1 was read as IP6K1 inh 0, KDM5B inh inconclusive, HEK293 viab inconclusive and SNCA expr inh inconclusive.
`CC(C)c1ccc2c(c1)C(O)CC1C(C)(C(=O)O)CCCC21C` (configuration not stated) gave IP6K1 inh 23 and HEK293 viab -7%.
For CCCN1C(C(=O)c2ccccc2)=C(OC(=O)COc2ccc(C)cc2)c2ccccc2S1(=O)=O the results were IP6K1 inh -17, KDM5B inh inconclusive, HEK293 viab inconclusive and SNCA expr inh inconclusive.
For CCCCCNC(=O)c1ccc2c(c1)ncn2-c1cccc(C)c1 the results were IP6K1 inh -31*, KDM5B inh inconclusive, HEK293 viab -21%, SNCA expr inh 1% and IP6K1 inh cnf inconclusive.
Screening CCOc1ccc2c(n1)CCN(C(=O)Cc1c[nH]c3ccccc13)C2 returned IP6K1 inh -26*, KDM5B inh inactive, HEK293 viab 6%[12.5 µM], SNCA expr inh 1% and IP6K1 inh cnf -26%.
For CCn1c(CO)nnc1C1CC(NC(=O)c2cccc3c2OCCO3)C1 (configuration not stated) the results were IP6K1 inh -25*, KDM5B inh inconclusive, HEK293 viab -4%, SNCA expr inh 2% and IP6K1 inh cnf 32%.
For Nc1ncccc1CN1CC(COc2ccccc2)C2(C1)CN(c1ccccc1)C2 (configuration not stated) the results were IP6K1 inh -13, KDM5B inh inconclusive, HEK293 viab -17%[87.6 µM] and SNCA expr inh inconclusive.
`C[S+](=O)([O-])N1CCC(Cn2ccc3c(N4CCOCC4)nc(-c4cccnc4)cc32)CC1` gave IP6K1 inh 17, KDM5B inh inconclusive, HEK293 viab 1% and SNCA expr inh -7%.
`Cc1cc(NC(=O)CN2C(=O)c3ccccc3S2(=O)=O)no1` gave KDM5B inh inactive.
For CC1(C(=O)NCCCn2ccnc2)COCc2cnc(Nc3ccccc3)nc21 (configuration not stated) the results were IP6K1 inh 8, KDM5B inh inactive, HEK293 viab -7%[87.6 µM] and SNCA expr inh -5%[87.6 µM].
For Cc1ccc(C(=O)N[C@H]2CO[C@H]3[C@@H]2OC[C@@H]3Nc2nccc(-c3cccs3)n2)cc1 the results were IP6K1 inh -7, KDM5B inh inconclusive, HEK293 viab -1%[87.6 µM] and SNCA expr inh 1%[87.6 µM].
For CCCCn1c(=O)c(C(=O)NCCc2ccc(F)cc2)nc2cccnc21 the results were IP6K1 inh -27*, HEK293 viab 1%, SNCA expr inh -30% and IP6K1 inh cnf -10%.
`CC(C)CC(NC(=O)C1=NNC(=O)CC1)c1nnc2n1CCNCC2` (configuration not stated) gave IP6K1 inh -40*, KDM5B inh inactive, HEK293 viab -5%, SNCA expr inh 3% and IP6K1 inh cnf -9%.
COCCCN(C)Cc1cccc(C#N)c1 was read as KDM5B inh inactive.
Cc1cc(C(=O)NC2CC(c3nnc(CN(C)C)n3C)C2)c2c(C)noc2n1 (configuration not stated) was read as IP6K1 inh -29*, KDM5B inh inactive, HEK293 viab 16%, SNCA expr inh 37% and IP6K1 inh cnf -7%.
For Cc1ccc(Nc2ccc(N3CCN(C(=O)c4ccc([N+](=O)[O-])cc4)CC3)nn2)cc1 the results were IP6K1 inh 39, KDM5B inh inactive, HEK293 viab 9% and SNCA expr inh 9%.

From PubChem BioAssay
